About 2,000 (36%) of roughly 5,500 compounds were called active. Not shown: some 18% with an inconclusive outcome. No stated cut-off is given here; in the data, active means normalized growth mostly below about 0.91 (no sharp cut-off); inconclusive means no clear call, values can overlap the other calls; inactive means mostly above about 0.92. This is one part of the list.
Assay: chemical genetic growth profiling, strain panel (AID 1159580);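 further: tested at 20 µM; growth read once vehicle control cultures reached saturation at 30 °C; 1 = growth at the plate median or of vehicle wells; lower values mean less growth of the strain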
Details: growth OD

Measured: normalized growth

CC(=O)O[C@H]1C[C@@H](OC(C)=O)C(C)(C)C2CC(=O)[C@]3(C)C(CC[C@@]4(C)[C@H](c5ccoc5)OC(=O)[C@H]5O[C@]543)[C@]21C (some centres not stated)
inactive: S. cerevisiae deletion strains, locus YJR075W, strain HOC1, hits give low values 1.01 | S. cerevisiae deletion strains, locus YKL009W, strain mrt4, hits give low values 0.974 | S. cerevisiae deletion strains, locus YKL068W, hits give low values 1.01 | S. cerevisiae deletion strains, locus YKL085W, strain MDH1 (second series), hits give low values 1.01 | S. cerevisiae deletion strains, locus YKL085W, strain MDH1, hits give low values 1.01 | S. cerevisiae deletion strains, locus YKL160W, strain elf1, hits give low values 0.998 | S. cerevisiae deletion strains, locus YKL190W, strain CNB1, hits give low values 0.998 | S. cerevisiae deletion strains, locus YKR001C, strain vps1, hits give low values 1.03 | S. cerevisiae deletion strains, locus YKR026C, strain gcn3, hits give low values 0.993 | S. cerevisiae deletion strains, locus YKR091W, strain srl3, hits give low values 0.991 | S. cerevisiae deletion strains, locus YLL001W, strain dnm1, hits give low values 0.99 | S. cerevisiae deletion strains, locus YLL026W, hits give low values 0.996 | S. cerevisiae deletion strains, locus YLL041C, strain sdh2, hits give low values 0.982 | S. cerevisiae deletion strains, locus YLR027C, strain aat2, hits give low values 0.988 | S. cerevisiae deletion strains, locus YLR039C, strain RIC1, hits give low values 1 | S. cerevisiae deletion strains, locus YLR058C, strain SHM2, hits give low values 1.01 | S. cerevisiae deletion strains, locus YLR102C, strain apc9, hits give low values 1 | S. cerevisiae deletion strains, locus YLR113W, strain HOG1, hits give low values 1.01 | S. cerevisiae deletion strains, locus YLR221C, strain rsa3, hits give low values 1 | S. cerevisiae deletion strains, locus YLR258W, strain gsy2, hits give low values 1 | S. cerevisiae deletion strains, locus YLR262C, strain YPT6 (second series), hits give low values 0.982 | S. cerevisiae deletion strains, locus YLR262C, strain YPT6, hits give low values 1.07 | S. cerevisiae deletion strains, locus YLR268W, strain sec22, hits give low values 0.998 | S. cerevisiae deletion strains, locus YLR320W, strain mms22, hits give low values 1.01 | S. cerevisiae deletion strains, locus YLR342W, strain FKS1 (second series), hits give low values 1.01 | S. cerevisiae deletion strains, locus YLR342W, strain FKS1, hits give low values 0.994 | S. cerevisiae deletion strains, locus YLR357W, strain rsc2, hits give low values 0.989 | S. cerevisiae deletion strains, locus YLR370C, strain arc18, hits give low values 0.998 | S. cerevisiae deletion strains, locus YLR371W, strain rom2, hits give low values 0.985 | S. cerevisiae deletion strains, locus YLR384C, strain iki3, hits give low values 0.984 | S. cerevisiae deletion strains, locus YLR418C, strain cdc73, hits give low values 1.03 | S. cerevisiae deletion strains, locus YML016C, strain PPZ1, hits give low values 0.996 | S. cerevisiae deletion strains, locus YML032C, strain rad52, hits give low values 1.01 | S. cerevisiae deletion strains, locus YML120C, strain ndi1, hits give low values 0.99 | S. cerevisiae deletion strains, locus YML124C, strain tub3, hits give low values 1 | S. cerevisiae deletion strains, locus YMR058W, strain fet3, hits give low values 0.978 | S. cerevisiae deletion strains, locus YMR078C, strain ctf18, hits give low values 0.996 | S. cerevisiae deletion strains, locus YMR125W, strain sto1, hits give low values 0.98 | S. cerevisiae deletion strains, locus YMR129W, hits give low values 0.994 | S. cerevisiae deletion strains, locus YMR205C, strain PFK2, hits give low values 0.992 | S. cerevisiae deletion strains, locus YMR223W, strain ubp8, hits give low values 1.01 | S. cerevisiae deletion strains, locus YMR231W, strain pep5, hits give low values 0.978 | S. cerevisiae deletion strains, locus YMR263W, strain SAP30, hits give low values 1.02 | S. cerevisiae deletion strains, locus YMR307W, strain GAS1, hits give low values 1.03 | S. cerevisiae deletion strains, locus YNL067W, strain RPL9B, hits give low values 1.03 | S. cerevisiae deletion strains, locus YNL071W, strain lat1, hits give low values 0.992 | S. cerevisiae deletion strains, locus YNL128W, strain TEP1, hits give low values 0.988 | S. cerevisiae deletion strains, locus YNL153C, strain GIM3, hits give low values 1.02 | S. cerevisiae deletion strains, locus YNL183C, strain NPR1, hits give low values 0.941 | S. cerevisiae deletion strains, locus YNL209W, strain ssb2, hits give low values 0.987 | S. cerevisiae deletion strains, locus YNL233W, strain BNI4, hits give low values 1.02 | S. cerevisiae deletion strains, locus YNL248C, strain rpa49, hits give low values 0.981 | S. cerevisiae deletion strains, locus YNL250W, strain rad50, hits give low values 1.03 | S. cerevisiae deletion strains, locus YNL271C, strain bni1, hits give low values 1 | S. cerevisiae deletion strains, locus YNL298W, strain CLA4, hits give low values 1.02 | S. cerevisiae deletion strains, locus YNL307C, strain MCK1, hits give low values 1.02 | S. cerevisiae deletion strains, locus YNL322C, strain KRE1 (second series), hits give low values 0.994 | S. cerevisiae deletion strains, locus YNR049C, strain mso1, hits give low values 0.987 | S. cerevisiae deletion strains, locus YNR052C, strain pop2, hits give low values 1.02 | S. cerevisiae deletion strains, locus YOL012C, strain htz1 1 | S. cerevisiae deletion strains, locus YOL147C, strain pex11, hits give low values 1.01 | S. cerevisiae deletion strains, locus YOR001W, strain rrp6, hits give low values 0.986 | S. cerevisiae deletion strains, locus YOR061W, strain CKA2, hits give low values 0.991 | S. cerevisiae deletion strains, locus YOR069W, strain VPS5, hits give low values 1 | S. cerevisiae deletion strains, locus YOR070C, strain gyp1, hits give low values 1.01 | S. cerevisiae deletion strains, locus YOR080W, strain dia2, hits give low values 1 | S. cerevisiae deletion strains, locus YOR083W, strain WHI5, hits give low values 0.995 | S. cerevisiae deletion strains, locus YOR106W, strain vam3, hits give low values 1 | S. cerevisiae deletion strains, locus YOR136W, strain idh2, hits give low values 1.01 | S. cerevisiae deletion strains, locus YOR144C, strain elg1, hits give low values 1.01 | S. cerevisiae deletion strains, locus YOR184W, strain ser1, hits give low values 0.996 | S. cerevisiae deletion strains, locus YOR231W, strain MKK1, hits give low values 0.981 | S. cerevisiae deletion strains, locus YOR265W, strain rbl2, hits give low values 0.99 | S. cerevisiae deletion strains, locus YOR270C, strain vph1, hits give low values 0.943 | S. cerevisiae deletion strains, locus YOR290C, strain snf2, hits give low values 1 | S. cerevisiae deletion strains, locus YOR316C, strain cot1, hits give low values 1.02 | S. cerevisiae deletion strains, locus YPL051W, strain arl3, hits give low values 1.03 | S. cerevisiae deletion strains, locus YPL078C, strain atp4, hits give low values 0.989 | S. cerevisiae deletion strains, locus YPL106C, strain sse1, hits give low values 1 | S. cerevisiae deletion strains, locus YPL240C, strain hsp82, hits give low values 0.995 | S. cerevisiae deletion strains, locus YPL256C, strain CLN2, hits give low values 0.968 | S. cerevisiae deletion strains, locus YPR119W, strain clb2, hits give low values 1.01 | S. cerevisiae deletion strains, locus YPR141C, strain kar3, hits give low values 1 | S. cerevisiae deletion strains, locus YPR163C, strain tif3, hits give low values 1.01 | S. cerevisiae deletion strains, locus YPR167C, strain met16, hits give low values 1 | S. cerevisiae deletion strains, strain wtn01, hits give low values 0.984 | S. cerevisiae strains, strain wild type, hits give low values 0.991

Reference: PubChem BioAssay AID1159580 (chemical genetic matrix, 2015)
